# Test results as given in the supplement of paper PMC7156485.
# ± gives the standard deviation of the averaged measurements.
# System: HCC1569
# Experiment: cell number relative to DMSO (% of DMSO); higher = more cells (less growth inhibition / toxicity)
# Conditions: concentration: 10 µM; 24 h
# How it was run: (§1)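 For HCC1569 and TDF cells, compounds at 10 µM were applied for 24 h at 37 °C in triplicate in 384-well plates. Cells were fixed in 3.7% formaldehyde, stained for H1.0 and with DAPI, and imaged at ×10 over six fields per well. The endpoint, H1.0 nuclear intensity or cell number, is shown as percent of the plate control using the median of replicates. Positional effects were smoothed for HCC1569 only.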
# 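Also: TDF denotes transformed human dermal fibroblasts of mesenchymal origin.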
row,Structure (SMILES),cell number
1,N[C@H](C(=O)O)c1cccc(O)c1 [(S)-3-Hydroxyphenylglycine],95.2
2,CC(C)NNC(=O)c1ccncc1.O=P(O)(O)O [Iproniazid phosphate],116
3,O=C(O)C=CC(=O)O.c1cnc(N2CCN(Cc3ccc4c(c3)OCO4)CC2)nc1 [Piribedil maleate],101
4,COC(=O)c1c(C)[nH]c(C)c1C(=O)c1ccccc1Cc1ccccc1,102
5,CCC(C(=O)C(C)C(O)C(C)CCc1ccc(C)c(O)c1C(=O)[O-])C1OC(CC)(C2CCC(O)(CC)C(C)O2)CC1C.[Na+] (stereo unspecified) [Lasalocid A],79.3
6,CC(=O)OCC1=C(C(=O)[O-])N2C(=O)C(NC(=O)Cc3cccs3)C2SC1.[Na+] (stereo unspecified) [Cephalothin sodium],100

# System: TDF
# Experiment: as above
# Conditions: concentration: 10 µM; 24 h
# How it was run: as §1
row,Structure (SMILES),cell number
1,CCc1nc(-c2cccc(C)c2)c(-c2ccnc(NC(=O)c3ccccc3)c2)s1,84.4
2,CC1(C)C=Cc2c(ccc3c2OC[C@@H](c2ccc(O)cc2O)C3)O1,93.1
3,O=C(Nc1ccccc1)c1cc([N+](=O)[O-])ccc1Cl,90.5
4,COC1C=COC2(C)Oc3c(C)c(O)c4c(O)c(cc([O-])c4c3C2=O)NC(=O)C(C)=CC=CC(C)C(O)C(C)C(O)C(C)C(OC(C)=O)C1C.[Na+] (stereo unspecified),101
5,CC1=C(CC(=O)O)c2cc(F)ccc2C1=Cc1ccc(S(C)(=O)=O)cc1 [Sulindac sulfone],117
6,COc1ccc2c(c1)c(CC(=O)O)c(C)n2Cc1ccc(F)cc1 [1-(4-Fluorobenzyl)-5-methoxy-2-methylindole-3-acetic acid],95.2
7,CCC1C(=O)OCC1Cc1cncn1C.O=[N+]([O-])O (stereo unspecified) [Pilocarpine nitrate],86.9
8,CN(C)CCCOC1C(C(O)CO)OC2OC(C)(C)OC21.Cl (stereo unspecified) [Amiprilose hydrochloride],106
9,O=C(O)CCCc1c[nH]c2ccccc12 [Indole-3-butyric acid],99
10,C=C1CCC(O)CC1=CC=C1CCCC2(C)C1CCC2C(C)CCCC(C)(C)O (stereo unspecified) [Calcifediol],104
11,CNC(=O)c1ccccc1Sc1ccc2c(C=Cc3ccccn3)n[nH]c2c1 [Axitinib],46.4
12,O=C1CC(c2ccc(O)c(O)c2)Oc2cc(OC3OC(CO)C(O)C(O)C3O)cc(O)c21 (stereo unspecified) [Eriodictyol-7-O-glucoside],94.3
13,OC1CCN2Cc3ccccc3N=C12 (stereo unspecified) [Vasicine],105
14,O=C1NC(=O)c2c1c(-c1ccccc1)cc1[nH]c3ccc(O)cc3c21,51.1
15,CCCCCCCCC=CCCCCCCCCCCCCCC(=O)O [15(Z)-Tetracosenoic acid],98.8
16,CC1=NS(=O)(=O)c2cc(Cl)ccc2N1 [Diazoxide],111 ± 7.2
17,O=C1Cc2c([nH]c3ccc(Br)cc23)-c2ccccc2N1 [Kenpaulone],97.7
18,"CC(C)(C)C1(O)CCN2CC3c4ccccc4CCc4cccc(c43)C2C1.Cl (single isomer, unassigned; (+)) [(+)-Butaclamol hydrochloride]",49.9
19,Cc1cc(C)c(C=C2C(=O)Nc3ccccc32)[nH]1 [VEGF Receptor 2 Kinase Inhibitor III],105
20,NC(N)=NCc1cccc(I)c1.NC(N)=NCc1cccc(I)c1.O=S(=O)(O)O [m-Iodobenzylguanidine hemisulfate],98.8

row,Structure (SMILES),cell number
1,CCCCCCCCCCOCCC(=O)O [4-Oxatetradecanoic acid],110
2,O=C(CCCc1ccc(-c2ccccc2F)cc1)Nc1ccc(O)cc1 [MK2a Inhibitor],11.1
3,CCCOc1ccc(C=C2SC(=O)NC2=O)cc1 [PIM1/2 Kinase Inhibitor VI],110
4,C=C1C(=O)OC2C1CCC(=C)C1CCC(=C)C12 (stereo unspecified) [Dehydrocostus lactone],64.3
5,NC(=O)C(=O)[O-].[Na+] [Sodium Oxamate],105
6,"CCCC1=C(c2ccc(O)cc2)N(c2ccc(O)cc2)NC1=C1C=CC(=O)C=C1 [1,3,5-tris(4-hydroxyphenyl)-4-propyl-1H-pyrazole]",107
7,C=CC1CN2CCC1CC2C(O)c1ccnc2ccc(OC)cc12.Cl.O.O (stereo unspecified),99.4 ± 3.1
8,CCCCCCCCCCCCCCCCCCOCC(COP(=O)([O-])OCC[N+](C)(C)C)OC(C)=O (stereo unspecified),115
9,COc1cc(C(=O)NS(=O)(=O)c2ccccc2C)ccc1Cc1cn(C)c2ccc(NC(=O)OC3CCCC3)cc12 [Zafirlukast],110
10,OC1(c2ccc(Cl)cc2)CCN(Cc2c[nH]c3ccccc23)CC1,93
11,O=C1CC(c2ccc(O)cc2)Oc2cc(O)cc(O)c21 (stereo unspecified) [Naringenin],110
12,CC(=O)N1CCN(C(=O)/C=C/c2ccc(Sc3ccccc3C(C)C)c([N+](=O)[O-])c2)CC1,86.4
13,Br.CN1CCc2c(cc(O)c(O)c2Cl)C(c2cccc(Cl)c2)C1 (stereo unspecified),81.1
14,CC(=O)O.CN=C(N)NCCCC(N)C(=O)O [NG-Monomethyl-L-arginine acetate],102
15,N[C@H](C(=O)O)c1cccc(O)c1 [(S)-3-Hydroxyphenylglycine],99.7
16,CC(C)NNC(=O)c1ccncc1.O=P(O)(O)O [Iproniazid phosphate],119
17,O=C(O)C=CC(=O)O.c1cnc(N2CCN(Cc3ccc4c(c3)OCO4)CC2)nc1 [Piribedil maleate],116
18,COC(=O)c1c(C)[nH]c(C)c1C(=O)c1ccccc1Cc1ccccc1,102
19,CCC(C(=O)C(C)C(O)C(C)CCc1ccc(C)c(O)c1C(=O)[O-])C1OC(CC)(C2CCC(O)(CC)C(C)O2)CC1C.[Na+] (stereo unspecified) [Lasalocid A],88.5
20,CC(=O)OCC1=C(C(=O)[O-])N2C(=O)C(NC(=O)Cc3cccs3)C2SC1.[Na+] (stereo unspecified) [Cephalothin sodium],113
